Results reported in PubChem BioAssay (Tox21).
Inconclusive results are not listed. Activity calls are given as the source filed them. Unless noted, calls follow the shape of the dose curve; as a rule, active = well fitted curve in the direction sought with a large enough effect in the repeat runs; inconclusive = weak or mixed curves; inactive = no such curve, though single readings can be large; an effect the other way counts as inactive or inconclusive.

What was measured:
[1] = qHTS assay to identify small molecule agonists of the NFkB signaling pathway (AID 1159509; active = well fitted curve in the direction sought with a large enough effect in the signal ratio in the repeat runs, not every such curve was filed as active; the % refers to the signal ratio; also: series mostly up to about 61 µM)
Method in brief: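 Readout: FRET fluorescence, 405 nm excitation, 460/530 nm emission; beta-lactamase expression disrupts FRET. Cells: ME-180 stably carrying NF-kB-driven bla reporter. Compound exposure 5 hr, 37 C, 5% CO2.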

[2] = qHTS assay to identify small molecule agonists of the NFkB signaling pathway - cell viability counter screen (AID 1159515; calls by dose curve; also: series mostly up to about 61 µM; nearly all actives have a fitted effect of over 55% in size)
Method in brief: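 Tox21 library compounds were tested for cytotoxicity against NFkB-bla ME-180 cells during a 5 hr exposure at 37 C. CellTiter-Glo luminescence served as the viability read-out.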

[3] = qHTS assay to identify small molecule agonists of the endoplasmic reticulum stress response signaling pathway (AID 1159516; active = well fitted activation curve with a large enough effect in the signal ratio in the repeat runs, not every such curve was filed as active; the % refers to the signal ratio)
Method in brief: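 Fluorescence at 460 and 530 nm (405 nm excitation) reports beta-lactamase from an ER stress response element in HeLa cells treated 5 hr at 37 C.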

[4] = qHTS assay to identify small molecule agonists of the endoplasmic reticulum stress response signaling pathway - cell viability counter screen (AID 1159517; calls by dose curve; also: series mostly up to about 61 µM; nearly all actives have a fitted effect of over 50% in size)
Method in brief: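 Cytotoxicity of test compounds toward ESRE-bla HeLa cells was assessed after 5 hr exposure. The luminescent CellTiter-Glo signal was measured 30 min after reagent addition.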

[5] = qHTS assay to identify small molecule agonists of the AP-1 signaling pathway - cell viability counter screen (AID 1159525; calls by dose curve; also: nearly all actives have a fitted effect of over 55% in size)
Method in brief: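 Each titration point was normalised to DMSO and tetra n-octyl ammonium bromide controls. The read was Cell Titer Glo luminescence after 30 min at RT, following 5 h compound exposure of ME-180 AP-1-bla cells at 37 °C.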

[6] = qHTS assay to identify small molecule agonists of the AP-1 signaling pathway (AID 1159526; calls by dose curve)
[7] = qHTS assay to identify small molecule antagonists of the retinoid acid receptor (RAR) signaling pathway - cell viability counter screen (AID 1159551); also: nearly all actives have a fitted effect of over 35% in size
Method in brief: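 In this counter screen, the RARE-luciferase line C3RL4 was exposed for 6 h at 37 C and 5% CO2 to compounds with retinol at 1 uM final. Cellular ATP, read by luminescence, served as the viability measure.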

[8] = qHTS assay to identify small molecule agonists of the retinoic acid receptor (RAR) signaling pathway (AID 1159553)
Method in brief: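 In this cell-based screen, 1,000 C3RL4 cells per well were cultured overnight, dosed with test chemicals in DMSO for 6 hr, and assessed for RARE luciferase luminescence.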

[9] = qHTS assay to identify small molecule antagonists of the vitamin D receptor (VDR) signaling pathway - cell viability counter screen (AID 743225); also: nearly all actives have a fitted effect of over 50% in size; also: potency is read from the fitted curve at half-maximal effect
Method in brief: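 HEK293T VDR-bla; cpd + 1a,25-(OH)2D3 3 nM final, 16 h 37C/5% CO2; B/G FRET substrate 2 h RT; then CellTiter-Glo 30 min RT, luminescence.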

[10] = target: Retinoic acid receptor RXR-alpha (Homo sapiens) (UniProt P19793); experiment: qHTS assay to identify small molecule agonists of the RXR signaling pathway (AID 1159527; calls by dose curve; also: nearly all actives have a fitted effect of over 35% in size)
Method in brief: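 Cells plated at 2,000/well, rested 5 hr at 37 C, pin-dosed with DMSO compound solutions, incubated 16 hr, then loaded with B/G FRET substrate for 2 hr at RT before dual-emission fluorescence reading.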

[11] = qHTS assay to identify small molecule agonists of the RXR signaling pathway - cell viability counter screen (AID 1159529); also: nearly all actives have a fitted effect of over 50% in size; also: potency is read from the fitted curve at half-maximal effect
Method in brief: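 Steps: seed RXR-alpha-UAS-bla HEK 293T cells in assay medium containing 2% charcoal-stripped FBS; incubate 5 hr; add compounds in DMSO; incubate 16 hr at 37 C; after the bla read, add CellTiter-Glo and read luminescence at 30 min.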

[12] = qHTS assay to identify small molecule antagonists of the retinoid-related orphan receptor gamma (ROR-gamma) signaling pathway - cell viability counter screen (AID 1159520); also: nearly all actives have a fitted effect of over 50% in size
Method in brief: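 Tet-on ROR gamma CHO cells (1,000/well) were plated 4 hr, given compounds in DMSO for 2 hr at 37 C, then induced with 1 uM final doxycycline for 16 hr. Viability was read as ATP by CellTiter-Glo luminescence after 30 min.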

[13] = qHTS assay to identify small molecule antagonists of the retinoic acid receptor (RAR) signaling pathway (AID 1159552; also: nearly all actives have a fitted effect of over 50% in size)
Method in brief: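 Retinol at 1 uM final stimulated RARE-luciferase expression in C3RL4 cells exposed to test compounds for 6 hr at 37 C. Reduced luminescence, read 30 min after detection reagent, indicated pathway antagonism.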

[14] = target: Nuclear receptor ROR-gamma (Homo sapiens) (UniProt P51449); experiment: qHTS assay to identify small molecule antagonists of the retinoid-related orphan receptor gamma (ROR-gamma) signaling pathway (AID 1159521; also: nearly all actives have a fitted effect of over 50% in size; also: potency is read from the fitted curve at half-maximal effect)
Method in brief: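 Cells were plated, rested 4 h at 37 C, exposed to compounds for 2 h, then given 1 uM final doxycycline hyclate to induce RORγ expression. After 16 h, ONE-Glo luminescence from the ROR response element reporter was measured.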

[15] = qHTS assay to identify small molecule antagonists of the estrogen related receptor (ERR) signaling pathway - cell viability counter screen (AID 1224818); also: series mostly up to about 46 µM
Method in brief: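 Viability of ERR cells, CellTiter-Fluor fluorescence; 17.5 h compound exposure at 37 C, DMSO vehicle; 30 min reagent incubation at 37 C/5% CO2.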

[16] = qHTS assay to identify small molecule antagonists of the estrogen related receptor (ERR) signaling pathway (AID 1224819)
Method in brief: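 Seed ERR cells 2,000/well; rest 6 h at 37 C/5% CO2; pin compounds in DMSO; incubate 18 h at 37 C; add One-Glo; wait 30 min at room temperature; measure luminescence.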

[17] = qHTS assay to identify small molecule agonists of the estrogen related receptor (ERR) signaling pathway (AID 1224820)
Method in brief: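 Luminescence readout (One-Glo, 30 min RT) from NTP-supplied ERR cell line exposed to compounds for 18 h at 37 C. Cells seeded 2,000 per well and pre-incubated 6 h before pin-tool compound transfer.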

[18] = test system: estrogen-related receptor alpha (ERRalpha) with PGC-1alpha coactivator, human; experiment: qHTS assay to identify small molecule antagonists of the estrogen related receptor signaling pathway with the pleiotropic PPARgamma coactivator (PGC) (AID 1224821; calls by dose curve)
Method in brief: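 PGC/ERR reporter cells; 6 h pre-incubation 37 C/5% CO2; pin-tool compound in DMSO, 18 h 37 C; One-Glo added, 30 min RT; luminescence read. qHTS antagonist mode.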

[19] = qHTS assay to identify small molecule antagonists of the estrogen related receptor signaling pathway with the pleiotropic PPARgamma coactivator (PGC) cell viability counter screen (AID 1224822; also: series mostly up to about 46 µM)
Method in brief: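 17.5 h compound treatment of PGC/ERR cells at 37 C; readout CellTiter-Fluor fluorescence; run alongside the PGC/ERR antagonist screen to flag cytotoxic compounds.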

[20] = qHTS assay to identify small molecule agonists of the estrogen related receptor signaling pathway with the pleiotropic PPARgamma coactivator (PGC) (AID 1224823)
Method in brief: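 Luminescence readout (One-Glo, 30 min RT) from PGC/ERR cell line treated 18 h at 37 C with pin-tool-delivered DMSO compound solutions; cells plated 6 h before dosing. Quantitative HTS format.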

Measured: Potency

Chain of Retinoic acid receptor RXR-alpha (Homo sapiens) (P19793 whole entry, looked up): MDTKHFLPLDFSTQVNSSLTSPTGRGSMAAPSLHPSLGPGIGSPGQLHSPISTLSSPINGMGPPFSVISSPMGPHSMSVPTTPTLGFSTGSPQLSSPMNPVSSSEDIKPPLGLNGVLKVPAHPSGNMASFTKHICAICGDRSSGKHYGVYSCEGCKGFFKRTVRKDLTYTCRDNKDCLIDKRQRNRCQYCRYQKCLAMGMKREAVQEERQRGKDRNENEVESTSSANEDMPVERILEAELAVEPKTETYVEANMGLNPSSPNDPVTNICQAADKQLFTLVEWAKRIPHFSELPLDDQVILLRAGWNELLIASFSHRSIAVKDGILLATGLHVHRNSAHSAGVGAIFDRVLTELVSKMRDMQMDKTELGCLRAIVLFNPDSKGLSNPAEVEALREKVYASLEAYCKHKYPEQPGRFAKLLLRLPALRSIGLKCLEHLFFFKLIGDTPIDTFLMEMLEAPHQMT

CCCCCCCCOC(=O)c1ccc(C(=O)OCCCCCCCC)c(C(=O)OCCCCCCCC)c1
inactive: [1] | [2] | [3] | [4] | [5] | [6] | [7] | [8]

Nc1ccc([N+](=O)[O-])cc1[N+](=O)[O-]
inactive: [9] | [1] | [2] | [3] | [4] | [5] | [6] | [10] | [11] | [7]

O=C(OC1CCCCC1)c1ccccc1C(=O)OC1CCCCC1
active: [9] 32.6 µM
inactive: [1] | [2] | [3] | [4] | [12] | [5] | [6] | [7]

CN1[C@@H]2CC[C@H]1CC(OC(=O)c1cc(Cl)cc(Cl)c1)C2 (stereo not given in full)
inactive: [1] | [2] | [3] | [4] | [12] | [5] | [6] | [7] | [13] | [8]
active: [11] 3.79 µM

O=C(N[C@H](c1ccccc1)[C@@H]1CN2CCC1CC2)c1c(Cl)ccc(C(F)(F)F)c1Cl
inactive: [9] | [1] | [2] | [3] | [4] | [12] | [5] | [11] | [7]

C/C=C/C=O
inactive: [9] | [1] | [2] | [3] | [12] | [14] | [5] | [6] | [10] | [11] | [7] | [13] | [8]

Nc1nc(N)nc(N)n1
inactive: [9] | [1] | [2] | [3] | [12] | [14] | [5] | [6] | [10] | [11] | [7] | [13] | [8]

Cc1ccccc1C(=O)Nc1cccc(OC(C)C)c1
inactive: [1] | [2] | [3] | [4] | [12] | [6] | [7]

O=[Se]=O
inactive: [9] | [1] | [2] | [3] | [4] | [5] | [6] | [10] | [7] | [13] | [8]

ClCC(Br)CBr (stereo not given)
inactive: [9] | [1] | [2] | [3] | [12] | [14] | [5] | [6] | [10] | [11] | [7] | [13] | [8]

CCCCN=C=O
inactive: [9] | [1] | [2] | [3] | [12] | [14] | [5] | [6] | [10] | [11] | [7] | [13] | [8]

CCCC(Cn1cncn1)c1ccc(Cl)cc1Cl (stereo not given)
inactive: [9] | [1] | [2] | [3] | [4] | [5] | [7] | [8]

O=C(NC(=O)c1c(F)cccc1F)Nc1cc(Cl)c(Oc2ncc(C(F)(F)F)cc2Cl)c(Cl)c1
active: [14] 20.8 µM
inactive: [1] | [2] | [3] | [4] | [5] | [11] | [7]

CC[C@H]1C[C@H]2[C@@H]3CCC4=CC(=O)CC[C@@H]4[C@H]3CC[C@]2(C)[C@H]1O
inactive: [9] | [1] | [2] | [3] | [4] | [12] | [5] | [7] | [13] | [8]

ClP(Cl)(Cl)(Cl)Cl
inactive: [9] | [1] | [2] | [3] | [4] | [5] | [6] | [10] | [11] | [7]

CN1C[C@H](CNC(=O)OCc2ccccc2)C[C@@H]2c3cccc4c3c(cn4C)C[C@H]21
inactive: [9] | [1] | [2] | [3] | [4] | [5] | [7] | [13] | [8]

CCc1ccc(C(=O)NN(C(=O)c2cc(C)cc(C)c2)C(C)(C)C)cc1
inactive: [1] | [2] | [3] | [4] | [12] | [5] | [6] | [11] | [7] | [13] | [8]

O=C(O)CC(Cl)C(=O)O (stereo not given)
inactive: [1] | [2] | [3] | [12] | [14] | [5] | [6] | [10] | [11] | [7] | [13]

c1ccc(C2CC2)c(OCC2=NCCN2)c1
inactive: [9] | [1] | [2] | [3] | [12] | [14] | [5] | [6] | [10] | [11] | [7] | [13] | [8] | [15] | [16] | [17] | [18] | [19] | [20]

Nc1nc(=S)[nH][nH]1
inactive: [9] | [1] | [2] | [3] | [12] | [14] | [5] | [6] | [10] | [11] | [7] | [13] | [8]

CCCN(CCCl)c1c([N+](=O)[O-])cc(C(F)(F)F)cc1[N+](=O)[O-]
inactive: [1] | [2] | [3] | [4] | [11] | [7] | [8]

CC(C)O.CC(C)O.OCCN(CCO)CCO.OCCN(CCO)CCO.[Ti]
inactive: [1] | [2] | [3] | [4] | [12] | [5] | [10] | [11] | [7] | [13] | [8]

CC/C(=N\OC/C=C/Cl)C1=C(O)CC(C2CCOCC2)CC1=O (stereo not given)
inactive: [9] | [1] | [2] | [3] | [12] | [14] | [5] | [6] | [10] | [11] | [7]
